Measurements as given in the supplement of paper PMC7411054.

Assays:
Assay in all cases: phenotypically active (imaging signature differs from DMSO and reproducible) at any of 0.3-9 uM (binary (1 = active, 0 = inactive)); higher = active
Conditions in all cases: treatment time: 24 h
A549-ACTB-RAB5A = test system: A549-ACTB-RAB5A
Summary of the method: (§1)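 Fifteen gene-edited A549, HepG2 and WPMY1 reporter lines (BFP segmentation plus GFP and RFP/FusionRed markers) were treated at 0.3, 1, 3 or 9 µM for 24 h, four wells each, then imaged live. Live-cell features per well were normalised to DMSO control wells. Deviation required ≥3 of 4 wells beyond the 95th percentile of DMSO Euclidean distances, and reproducibility required median replicate Pearson correlation above the 95th percentile of non-replicates. Phenotypic activity needed both criteria.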

A549-CANX-COX4 = test system: A549-CANX-COX4
Summary of the method: as §1

A549-GM130-SQSTM1 = test system: A549-GM130-SQSTM1
Summary of the method: as §1

A549-TP53BP1-CLTA = test system: A549-TP53BP1-CLTA
Summary of the method: as §1

A549-TUBA1B-RELA = test system: A549-TUBA1B-RELA
Summary of the method: as §1

HepG2-ACTB-RAB5A = test system: HepG2-ACTB-RAB5A
Summary of the method: as §1

HepG2-CANX-COX4 = test system: HepG2-CANX-COX4
Summary of the method: as §1

HepG2-GM130-SQSTM1 = test system: HepG2-GM130-SQSTM1
Summary of the method: as §1

HepG2-TP53BP1-CLTA = test system: HepG2-TP53BP1-CLTA
Summary of the method: as §1

HepG2-TUBA1B-RELA = test system: HepG2-TUBA1B-RELA
Summary of the method: as §1

WPMY1-ACTB-RAB5A = test system: WPMY1-ACTB-RAB5A
Summary of the method: as §1

WPMY1-CANX-COX4 = test system: WPMY1-CANX-COX4
Summary of the method: as §1

WPMY1-GM130-SQSTM1 = test system: WPMY1-GM130-SQSTM1
Summary of the method: as §1

WPMY1-TP53BP1-CLTA = test system: WPMY1-TP53BP1-CLTA
Summary of the method: as §1

WPMY1-TUBA1B-RELA = test system: WPMY1-TUBA1B-RELA
Summary of the method: as §1

Measured: phenotypically active

CC1=CC(=O)CC(C)(C)C1(O)/C=C/C(C)=C\C(=O)O (mixture of isomers) [(+/-)-2-cis-4-trans-Abscisic acid]
inactive: A549-ACTB-RAB5A 0 | A549-CANX-COX4 0 | A549-GM130-SQSTM1 0 | A549-TP53BP1-CLTA 0 | A549-TUBA1B-RELA 0 | HepG2-ACTB-RAB5A 0 | HepG2-CANX-COX4 0 | HepG2-GM130-SQSTM1 0 | HepG2-TP53BP1-CLTA 0 | HepG2-TUBA1B-RELA 0 | WPMY1-ACTB-RAB5A 0 | WPMY1-CANX-COX4 0 | WPMY1-GM130-SQSTM1 0 | WPMY1-TP53BP1-CLTA 0 | WPMY1-TUBA1B-RELA 0

CC(C)c1ccc2oc3nc(N)c(C(=O)O)cc3c(=O)c2c1 [Amlexanox]
inactive: A549-ACTB-RAB5A 0 | A549-CANX-COX4 0 | A549-GM130-SQSTM1 0 | A549-TP53BP1-CLTA 0 | A549-TUBA1B-RELA 0 | HepG2-ACTB-RAB5A 0 | HepG2-CANX-COX4 0 | HepG2-GM130-SQSTM1 0 | HepG2-TP53BP1-CLTA 0 | HepG2-TUBA1B-RELA 0 | WPMY1-ACTB-RAB5A 0 | WPMY1-CANX-COX4 0 | WPMY1-GM130-SQSTM1 0 | WPMY1-TP53BP1-CLTA 0 | WPMY1-TUBA1B-RELA 0

O=C(O)c1cc(/N=N/c2ccc(S(=O)(=O)Nc3ccccn3)cc2)ccc1O [Sulfasalazine]
inactive: A549-ACTB-RAB5A 0 | A549-CANX-COX4 0 | A549-GM130-SQSTM1 0 | A549-TP53BP1-CLTA 0 | A549-TUBA1B-RELA 0 | HepG2-ACTB-RAB5A 0 | HepG2-CANX-COX4 0 | HepG2-GM130-SQSTM1 0 | HepG2-TP53BP1-CLTA 0 | HepG2-TUBA1B-RELA 0 | WPMY1-ACTB-RAB5A 0 | WPMY1-CANX-COX4 0 | WPMY1-GM130-SQSTM1 0 | WPMY1-TP53BP1-CLTA 0 | WPMY1-TUBA1B-RELA 0

NCCCC[C@H](N[C@@H](CCc1ccccc1)C(=O)O)C(=O)N1CCC[C@H]1C(=O)O [lisinopril]
inactive: A549-ACTB-RAB5A 0 | A549-CANX-COX4 0 | A549-GM130-SQSTM1 0 | A549-TP53BP1-CLTA 0 | A549-TUBA1B-RELA 0 | HepG2-ACTB-RAB5A 0 | HepG2-CANX-COX4 0 | HepG2-GM130-SQSTM1 0 | HepG2-TP53BP1-CLTA 0 | HepG2-TUBA1B-RELA 0 | WPMY1-ACTB-RAB5A 0 | WPMY1-CANX-COX4 0 | WPMY1-GM130-SQSTM1 0 | WPMY1-TP53BP1-CLTA 0 | WPMY1-TUBA1B-RELA 0

COC(=O)c1ccc(N2CCN(C)CC2)c(NC(=O)c2cccc(OC)c2)c1
inactive: A549-ACTB-RAB5A 0 | A549-CANX-COX4 0 | A549-GM130-SQSTM1 0 | A549-TP53BP1-CLTA 0 | A549-TUBA1B-RELA 0 | HepG2-ACTB-RAB5A 0 | HepG2-CANX-COX4 0 | HepG2-GM130-SQSTM1 0 | HepG2-TP53BP1-CLTA 0 | HepG2-TUBA1B-RELA 0 | WPMY1-ACTB-RAB5A 0 | WPMY1-CANX-COX4 0 | WPMY1-GM130-SQSTM1 0 | WPMY1-TP53BP1-CLTA 0 | WPMY1-TUBA1B-RELA 0
